# Results reported in PubChem BioAssay AID2049 (The Scripps Research Institute Molecular Screening Center, 2009).
# Calls of active or inactive are those of the source. No rule for the calls is given here.
# Test system: BCL3
# Experiment: STAT3 activation with BCL3 mRNA and toxicity – cell-based, STAT1 reporter, BCL3 qPCR, cytotoxicity, late-stage follow-up (AID 2049)
# Conditions: human cell reporter; BCL3 mRNA qPCR, at 10 µM, stronger effect = higher value
Compound,fold change,outcome
COc1cc(NC(=O)c2cc(C(C)C)on2)c(OC)cc1Cl,0.42,inactive; active
COc1cc(NC(=O)c2cc(C3CC3)on2)c(OC)cc1Cl,2.07,active; probe
CCCc1cc(C(=O)Nc2cc(OC)c(Cl)cc2OC)no1,1.3,active
